Assay results reported in PubChem BioAssay AID708 (SRMLSC, 2007).
In all, about 65,000 compounds went through this assay and fewer than 10 were called active.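 How the source made its calls: active means at 10 µM dose, initial 340 nm absorbance at least 2 fold that of control wells; inactive means change under 2 fold.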 Not all results are given here.

Experiment: compound light absorbance at 340 nm, profiling panel, artefact control, biochemical, MLSMR library, data from PS, PMK, MK assays (AID 708);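 further: initial absorbance extrapolated from kinetic A340 decline of NADH oxidation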
Conditions: compound absorbance at 340 nm, fold over control; at 10 µM; active compounds read high

Fold change, inactive:
CCCCCN(C(=O)NC(=O)Nc1ccccc1C)S(C)(=O)=O 1
CCNc1nc(N)nc(Oc2ccc(OCC)nn2)n1 1.07
CCOC(=O)CSc1nncc2ccc(OC)c(OC)c12 1.07
CCN(CC)S(=O)(=O)c1cc(C(=O)Nc2ccccn2)ccc1C 1.09
Cc1c2cnn(-c3ccccc3)c(=O)c2c(C)n1CCCC(=O)N1CCN(C)CC1 1.06
CNC(=O)c1cc2c(ccc3ccccc32)oc1=N 1.04
CSc1ncccc1C(=O)OCC(=O)N1CCOCC1 1.01
COc1ccc(-c2cn3ccsc3n2)cc1 1
CCCn1c(C(O)c2ccc(OCC)cc2)nc2ccccc21 (configuration not stated) 1.02
O=C(NCc1ccco1)C1CCCN(S(=O)(=O)c2cccc3nonc23)C1 (configuration not stated) 1.03
CCn1nc(NC(=O)c2ccco2)c2cc3ccc(C)cc3nc21 1.07
Cc1ccc(-n2nc(-c3ccco3)cc2C(=O)NCc2cccnc2)cc1 0.99
COc1ccc(C2CC(c3ccc(C)cc3)Nc3nc(N)nn32)cc1 (configuration not stated) 1.02
Cc1ccc(C(=O)Nc2nnc(-c3ccncc3)s2)o1 1.33
CN(CCC#N)c1ncnc2scc(-c3ccccc3)c12 1.03
COc1ccc(C2CC(c3ccc(C)cc3)Nc3ncnn32)cc1 (configuration not stated) 0.99
CSc1nsc(SC)c1NC(=O)OC1CCCCC1 1.03
Cc1ccc(NC2=NC(c3ccccc3)n3c(nc(C)cc3=O)N2)cc1 (configuration not stated) 1.01
Cc1ccc(C2c3c(oc4ccc(C)cc4c3=O)C(=O)N2CCCN2CCOCC2)cc1 (configuration not stated) 1.07
Cc1occc1C(=O)Nc1nnc(-c2ccncc2)s1 1.18
CCn1c(SCC(=O)NCc2ccco2)nnc1-c1ccc(N)cc1 1.03
COc1cccc(OCCOc2cccc(/C=N/n3cnnc3)c2)c1 1.05
C=CCn1c(CC(=O)Nc2cccc(OC)c2)nnc1SCC(=O)NC1CCCCC1 1.04
Cc1ccc(NC(=O)CS(=O)CC(=O)N(c2ccccc2)C(C)C(=O)NC2CCCC2)cc1 (configuration not stated) 0.99
CCCOc1ccccc1-c1nc(SCCC(=O)O)n[nH]1 1
O=c1cccc(-c2ccc(Br)cc2)o1 1.07
CN1C(C)(C)CC(NC(=O)CCC(=O)NC2CC(C)(C)N(C)C(C)(C)C2)CC1(C)C 1.05
Cc1ccc(S(=O)(=O)NCc2csc(C)n2)c(C)c1 0.97
CCOC(=O)c1ccccc1NC(=O)CC1Nc2ccccc2NC1=O (configuration not stated) 1.07
O=C(CCCOc1ccccc1)Nc1cccc(C(=O)O)c1 1.03
O=P(c1cccs1)(c1cccs1)c1cccs1 1.01
Cc1nnc(SCc2ccc(C(=O)c3ccc(Cl)cc3)o2)n1-c1ccccc1 1.14
c1csc(-c2cn3c(n2)SCC3)c1 1.03
COc1ccc(OCc2cccc(C(=O)N3CCCC3)c2)cc1 0.98
CCCC(=O)C1=C(N(C)c2ccccc2)CC(C)(C)C(C(=O)OC)C1=O (configuration not stated) 1.04
c1ccc(-c2nnc(SCc3nc4ccccc4[nH]3)o2)cc1 1
CC(=O)c1cccc(NC(=O)N2CCCC2C(=O)NCCC(C)C)c1 (configuration not stated) 1
Cc1ccccc1S(=O)(=O)Cc1ccc(C(=O)NCCN2CCCCC2C)o1 (configuration not stated) 0.98
CCOc1ccc(C2C(C(=O)O)c3ccccc3C(=O)N2CCN2CCOCC2)cc1 (configuration not stated) 1.01
Cc1ccccc1OCCC(=O)Nc1c(C)n(C)n(-c2ccccc2)c1=O 1.04
COc1ccccc1NC1=NC(c2ccc(Cl)cc2)N=C(N)N1 (configuration not stated) 1.01
CC1CN(C(=O)CN2C(=O)NC(C)(c3ccccc3)C2=O)CC(C)O1 (configuration not stated) 1.02
CCC(C)Sc1nc(C)nc2c1c(=O)n(C)c(=O)n2C (configuration not stated) 1.03
CCNc1nc(NCC)nc(N(C)n2cnnc2)n1 1.02
CC(C)c1cc(C(=O)O)on1 0.99
O=C(CCCC(=O)N(CC(=O)NC1CCCC1)Cc1ccccc1Cl)Nc1ccccn1 1.01
O=C(CCN1C(=O)C2C3C=CC(C3)C2C1=O)Nc1ccccc1F (configuration not stated) 0.99
COc1ccc(OC)c(C(c2nnnn2C(C)(C)C)N2CCc3ccccc3C2)c1 (configuration not stated) 1.04
O=C(OCC(=O)N1CCN(C(=O)c2ccco2)CC1)c1ccccc1Cc1ccccc1 1
CC(C)CCNC(=O)CCNS(=O)(=O)c1ccc(Cl)cc1 0.97
Cc1cc(/C=N/n2cnnc2)c(C)n1-c1cccc(C(=O)O)c1 1.11
O=C(CNCCO)NC12CC3CC(CC(C3)C1)C2 1.03
CCN(c1ccccc1)S(=O)(=O)c1ccc(N)cc1 1.02
CC(=O)NS(=O)(=O)c1ccccc1 1
CCC(CC)c1nnc(NS(=O)(=O)Cc2ccccc2)s1 1.04
CCOc1cc(S(=O)(=O)NC2CC(C)(C)NC(C)(C)C2)ccc1F 1.05
O=C1CCCC(O)=C1C=NCCc1ccccc1 0.99
O=C(Nc1cc(=O)[nH]c2ncnn12)c1ccccc1Cl 0.98
Cn1c2c(c(=O)n(C)c1=O)C(c1ccc(O)cc1)Nc1ccccc1O2 (configuration not stated) 1
Cc1occc1C(=O)N1CCCc2ccccc21 1.01
COc1ccc(C2SCCN2S(=O)(=O)c2ccccc2)cc1OC (configuration not stated) 0.98
Cc1cc(C)cc(N(C(C)C(=O)Nc2c(C)n(C)n(-c3ccccc3)c2=O)S(C)(=O)=O)c1 (configuration not stated) 1.05
Cn1nnnc1SCC(=O)N1CCN(Cc2ccccc2)CC1 1.01
CC(=O)Nc1cc(C(=O)O)ccc1S(=O)(=O)c1ccc(Cl)cc1 1.03
CCC1CCCCN1CCNS(=O)(=O)c1ccc2c(c1)CCN2C(C)=O (configuration not stated) 1.03
O=C(CSc1nnc(-c2ccoc2)o1)N1CCOCC1 1.05
COc1cc(OC)cc(C(=O)NCCSCc2ccco2)c1 1.02
CC(=O)NC1CC2CCCC(C1)N2CC(=O)Nc1ccccc1 (configuration not stated) 1
COc1cc2[nH]c(=O)n(CCC(=O)NC3CCN(Cc4ccccc4)CC3)c(=O)c2cc1OC 1.06
COC(=O)c1ccc(/C=N\n2c(C)nnc2C)cc1 1.02
O=C(COc1ccccc1Cl)Nn1cnnc1 1.08
Cc1cc(-n2nc(C)cc2C)n2ncc(-c3ccccc3)c2n1 1.03
CCOC(=O)c1c(CN2CCOCC2)n(-c2ccccc2)c2ccc(O)cc12 0.98
Cc1ccc2nc(S(=O)(=O)O)[nH]c2c1 1.02
CC(=O)c1cc(C#N)c(SCC(=O)C(C)(C)C)nc1C 1.07
CC(=C1C(=O)c2ccccc2C1=O)N1CCN(c2ccccn2)CC1 1.15
CCS(=O)(=O)NCCc1ccc(OC)c(OC)c1 1.02
CCOC(=O)COc1ccc(Cl)cc1C1NC(=O)NC(C)=C1C(C)=O (configuration not stated) 1.05
COc1ccc(-c2ccc(-c3noc(-c4ccncc4)n3)c(OC)n2)cc1 1.09
CSc1nc(O)c(Cc2ccccc2)c(=O)[nH]1 1
COc1ccccc1N1CCN(C(=O)c2c(-c3c(Cl)cccc3Cl)noc2C)CC1 0.98
Cc1cccc(OCc2nnc(SCC(=O)N3CCN(C(=O)c4ccco4)CC3)n2C)c1C 1.02
COCCn1nnnc1CN1CCC(NC(=O)Nc2cccc(OC)c2)CC1 1
CC(=O)c1c(N2CCOCC2)nc(=S)n(Cc2ccccc2)c1C 1.06
COc1cc(CO)c(C2(CO)CCCC2)cc1OC 1.04
CCOC(=O)C1=C(O)CSC1=Nc1cccc(Cl)c1 1.02
CCOC(=O)c1ccc2[nH]c(C)c(CN3CCN(C)CC3)c(=O)c2c1 1
Cc1nn(-c2ccccc2)c(CC(C)(C)C(=O)O)c1C(=O)O 1.02
COc1ccc2c(c1OC)C(=O)N(c1ncn[nH]1)C2 1.04
CC(C)(C)NC(=O)C(c1ccncc1)N(C(=O)CNC(=O)c1ccco1)c1ccc2c(c1)OCO2 (configuration not stated) 0.98
COc1ccc(N2C(=O)C3CCCN3C2c2cc(OC)c(OC)cc2OC)cc1 (configuration not stated) 1.01
O=C1c2ccccc2C(O)N1Cc1ccccc1Cl (configuration not stated) 1.03
COc1cccc(C(=O)Nc2c3c(nn2-c2cccc(C)c2C)CS(=O)(=O)C3)c1OC 1.01
CCC(=O)N1CCc2cc(S(=O)(=O)NC(C(=O)N3CCc4ccccc4C3)C(C)C)ccc21 (configuration not stated) 1
CCOc1cc(C(=O)N2CCc3cc(OC)c(OC)cc3C2)ccc1OC(F)F 0.97
O=C(Nc1cnn(Cc2ccc(Cl)cc2)c1)C1CCCC1 1.03
c1cc(-n2cnnn2)ccc1NC1=NCCC1 1.01
O=C(C1CCCO1)N(Cc1ccccc1)c1ccccc1 (configuration not stated) 1.03
CC(C)OC(=O)C(C#N)c1nc2ccccc2nc1N1CCN(Cc2ccc3c(c2)OCO3)CC1 (configuration not stated) 1.02
CCN1CCN(C(=O)c2ccccc2N(C)S(=O)(=O)c2ccc(C)cc2)CC1 1.05
COc1c(O)cccc1-c1nnn(CCC(=O)OCC(=O)c2ccccc2)n1 1.01
CS(=O)(=O)N(C(=O)NC(=O)NC1CCS(=O)(=O)C1)C1CCCCC1 (configuration not stated) 1.04
